Measurements published in PubChem BioAssay (NCATS).
Inconclusive results are not listed. Unmarked numbers belong to inactive results. Activity calls are given as the source filed them. The call rests on the fitted dose curve; in most records, active means well fitted cell-killing curve with a large enough effect; inconclusive means small, poorly fitted or top-dose-only effect; inactive means flat fitted curve, though single readings scatter.

Assay: Cell Viability - LYMP2-008 (AID 980); further: nearly all actives have a fitted effect of over 60% in size;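 on activity change, negative = cytotoxicity: cells exposed to compound for 24 h at 37 °C; on the % scale 0 is the no-effect control and ±100 the full control effect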
Details: LYMP2-008 lymphoblastoid cell viability, qHTS; series mostly up to 92.2 µM; activity change, negative = cytotoxicity: at the top concentration
Method in brief: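 Luminescent ATP read-out (CellTiter-Glo, 30 min RT) after 24 hr compound exposure at 37 C of human lymphoblastoid cells in complete medium. Decrease in ATP taken as cytotoxicity; AC50 derived by standard Hill fit of qHTS concentration-response data.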
Potency means the concentration at half of the fitted maximal effect.

Point of comparison: `O=C(O)c1ccc(CO)o1`, “activity change, negative = cytotoxicity” value -20.6%. Against it:
- C=CCn1c(=O)n(CC=C)c(=O)n(CC=C)c1=O — higher, 5.06%
- Nc1nc(-c2ccccc2)cs1 — higher, -8.31%
- Cc1ccc(C(=O)O)cc1 — higher, -13.2%
- CCC(=O)/C=C/C1C(C)=CCCC1(C)C (stereo not drawn) — higher, -15.6%
- O=C(O)c1ccccc1[N+](=O)[O-] — higher, -6.93%
- Nc1cccc(N)c1 — higher, -4.24%
- CN(C)c1cccc(O)c1 — higher, 2.72%
- O=C(O)c1ccc(C(=O)O)cc1 — higher, -11.1%
- CC(C)(C)OCC1CO1 (stereo not drawn) — higher, -2.71%
- Cc1cc(C2(c3cc(C)c(O)cc3C)OS(=O)(=O)c3ccccc32)c(C)cc1O — higher, -16.2%
- CC(C)(C)OC=O — higher, -1.37%
- CCCCC(CC)CO (stereo not drawn) — higher, -3.58%
- O=[N+]([O-])c1ccccc1CCO — higher, -0.661%
- COCCOC(=O)c1ccccc1C(=O)OCCOC — higher, -5.48%
- O=C(O)c1cccc([N+](=O)[O-])c1 — higher, -2.29%
- CC1(N)CCC(C(C)(C)N)CC1 (stereo not drawn) — higher, -1.01%
- N#Cc1ccccc1 — higher, -0.492%
- C=CCCCCCCC=C — higher, 3.08%
- CC(O)COC(C)(C)C (stereo not drawn) — higher, -2.12%
- NS(=O)(=O)O — higher, -0.0135%
- NC(=S)NNC(N)=S — higher, -4.52%
- Cc1cccc2cccnc12 — higher, -12.5%

In the case of `CCCCC/C=C/C=C/C=O`, the Potency was 39.8 µM (active).
With `CC1=C(/C=C/C(C)=C/C=C/C(C)=C\C=O)C(C)(C)CCC1` the Potency was 50.1 µM (active).

Assay: Cell Viability - LYMP2-010 (AID 981);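 further: cells exposed to compound for 24 hours at 37 °C; nearly all actives have a fitted effect of over 55% in size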; on activity, negative = cytotoxicity: on the % scale 0 is the no-effect control and ±100 the full control effect
Details: LYMP2-010 lymphoblastoid cell viability, qHTS; series mostly up to 92.2 µM; activity, negative = cytotoxicity: at the top concentration
Method in brief: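 qHTS cytotoxicity, 1536-well: 2500 cells/well, 5 hr settle, 24 hr compound at 37 C, CellTiter-Glo 30 min RT, luminescence read. Decrease in ATP = toxicity; AC50 via standard Hill equation. Positive control tetraoctylammonium bromide.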

Point of comparison: `O=C(O)c1cccc([N+](=O)[O-])c1`, “activity, negative = cytotoxicity” value -9.21%. Against it:
- C=CCn1c(=O)n(CC=C)c(=O)n(CC=C)c1=O — lower, -10.2%
- Nc1nc(-c2ccccc2)cs1 — lower, -19.7%
- Cc1ccc(C(=O)O)cc1 — higher, -8.27%
- O=C(O)c1ccccc1[N+](=O)[O-] — lower, -13.5%
- Nc1cccc(N)c1 — higher, -2.2%
- CN(C)c1cccc(O)c1 — higher, -7.93%
- O=C(O)c1ccc(C(=O)O)cc1 — higher, -7.98%
- NCCCCCCN — lower, -13.4%
- CC(C)(C)OCC1CO1 (stereo not drawn) — higher, -8.24%
- Cc1cc(C2(c3cc(C)c(O)cc3C)OS(=O)(=O)c3ccccc32)c(C)cc1O — lower, -18.3%
- Cc1ccccc1C(=O)O — higher, -3.68%
- COc1cccc(N)c1 — higher, -2.24%
- CCCCC(CC)CO (stereo not drawn) — lower, -10%
- O=[N+]([O-])c1ccccc1CCO — higher, -9.14%
- COCCOC(=O)c1ccccc1C(=O)OCCOC — lower, -11.1%
- CCCCCNCCCCC — higher, -6.53%
- CCCCOCCOCCSC#N — higher, 6.34%
- CC1(N)CCC(C(C)(C)N)CC1 (stereo not drawn) — higher, -4.07%
- CCCCC(CC)CNCC(CC)CCCC (stereo not drawn) — higher, -5.46%
- Nc1nc(CC(=O)O)cs1 — higher, -1.82%
- N#Cc1ccccc1 — lower, -13.2%
- O=[N+]([O-])c1ccc(Cl)cc1Cl — lower, -13.2%
- C=CCCCCCCC=C — lower, -11.2%
- CC(O)COC(C)(C)C (stereo not drawn) — lower, -13.4%
- CC(C)C(C)C — higher, -6.65%
- CCN(C(=O)N(CC)c1ccccc1)c1ccccc1 — lower, -22.3%
- Cc1ccc(C)o1 — higher, -6%
- O=CNc1ccccc1 — higher, -5.11%
- NS(=O)(=O)O — lower, -17%
- CC(=O)OCCC(C)C — higher, -2.41%
- Cc1cccc(Br)c1 — higher, -1.86%
- NC(=S)NNC(N)=S — lower, -14.8%
- Cc1cccc2cccnc12 — lower, -12.2%
- CC(=O)c1ccccn1 — higher, -2.16%

For `CCCCC/C=C/C=C/C=O`, the Potency was 39.8 µM (active).
For `CCC(=O)/C=C/C1C(C)=CCCC1(C)C` (stereo not drawn), the Potency was 50.1 µM (active).
In the case of `CC1=C(/C=C/C(C)=C/C=C/C(C)=C\C=O)C(C)(C)CCC1`, the Potency was 39.8 µM (active).

Assay: Cell Viability - LYMP2-012 (AID 982);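 further: cellular ATP by luciferase luminescence where a drop means cytotoxicity; cells exposed to compound for one day before reading; nearly all actives have a fitted effect of over 55% in size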;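 on activity change, negative = cytotoxicity: 0% = DMSO only and full loss = 92 µM tetraoctylammonium bromide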
Details: LYMP2-012 lymphoblastoid cell viability qHTS; series mostly up to 92.2 µM; activity change, negative = cytotoxicity: at the top concentration

Point of comparison: `CC1(N)CCC(C(C)(C)N)CC1` (stereo not drawn), “activity change, negative = cytotoxicity” value -9.03%. Against it:
- C=CCn1c(=O)n(CC=C)c(=O)n(CC=C)c1=O — higher, -3.31%
- Nc1nc(-c2ccccc2)cs1 — lower, -26.6%
- Cc1ccc(C(=O)O)cc1 — higher, -0.644%
- O=C(O)c1ccccc1[N+](=O)[O-] — higher, 0.321%
- Nc1cccc(N)c1 — higher, -0.416%
- CN(C)c1cccc(O)c1 — higher, -4.35%
- O=C(O)c1ccc(C(=O)O)cc1 — higher, 1.88%
- NCCCCCCN — higher, 1.15%
- CC(C)(C)OCC1CO1 (stereo not drawn) — higher, 7.8%
- Cc1ccccc1C(=O)O — higher, -2.01%
- COc1cccc(N)c1 — higher, 7.13%
- O=[N+]([O-])c1ccccc1CCO — higher, 9.91%
- O=C(O)c1cccc([N+](=O)[O-])c1 — higher, -0.96%
- CCCCCNCCCCC — higher, -4.12%
- CCCCOCCOCCSC#N — higher, -0.0086%
- CCCCC(CC)CNCC(CC)CCCC (stereo not drawn) — higher, 16.7%
- Nc1nc(CC(=O)O)cs1 — higher, -0.815%
- O=[N+]([O-])c1ccc(Cl)cc1Cl — higher, 2.38%
- C=CCCCCCCC=C — higher, 0.208%
- CC(O)COC(C)(C)C (stereo not drawn) — higher, -2.23%
- CC(C)C(C)C — higher, 3.34%
- O=CNc1ccccc1 — higher, 8.85%
- NS(=O)(=O)O — higher, -3.89%
- CC(=O)OCCC(C)C — higher, 9.39%
- NC(=S)NNC(N)=S — higher, 11.9%
- Cc1cccc2cccnc12 — higher, 6.67%
- CC(=O)c1ccccn1 — higher, 1.81%

With `CCCCC/C=C/C=C/C=O` the Potency was 50.1 µM (active).

Assay: Cell Viability - LYMP2-014 (AID 983);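 further: cells exposed to compound for 24 h at 37 °C; nearly all actives have a fitted effect of over 50% in size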;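 on activity change, negative = cytotoxicity: plate controls were DMSO only for no effect and 92 µM tetraoctylammonium bromide for full effect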
Details: LYMP2-014 lymphoblastoid cells, viability qHTS; series mostly up to 92.2 µM; activity change, negative = cytotoxicity: at the top concentration
Method in brief: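 2500 cells/well, 5 hr 37 C; cpd 24 hr 37 C, complete medium; CellTiter-Glo 30 min RT, luminescence; ATP loss = toxicity; AC50 via Hill eqn; tetraoctylammonium bromide positive control.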

In the case of `CCCCC/C=C/C=C/C=O`, the Potency was 50.1 µM (active).
In the case of `CC1=C(/C=C/C(C)=C/C=C/C(C)=C\C=O)C(C)(C)CCC1`, the Potency was 63.1 µM (active).

Point of comparison: `CC1(N)CCC(C(C)(C)N)CC1` (stereo not drawn), “activity change, negative = cytotoxicity” value -5.74%. Against it:
- Cc1ccc(C(=O)O)cc1 — higher, -0.25%
- CCC(=O)/C=C/C1C(C)=CCCC1(C)C (stereo not drawn) — lower, -26.9%
- O=C(O)c1ccccc1[N+](=O)[O-] — higher, -3.09%
- Nc1cccc(N)c1 — lower, -5.89%
- CN(C)c1cccc(O)c1 — higher, -0.37%
- NCCCCCCN — lower, -6.94%
- Cc1cc(C2(c3cc(C)c(O)cc3C)OS(=O)(=O)c3ccccc32)c(C)cc1O — higher, -2.99%
- Cc1ccccc1C(=O)O — lower, -7.29%
- COc1cccc(N)c1 — higher, 2.69%
- O=[N+]([O-])c1ccccc1CCO — higher, -2.98%
- COCCOC(=O)c1ccccc1C(=O)OCCOC — higher, 0.15%
- O=C(O)c1cccc([N+](=O)[O-])c1 — higher, -2.41%
- CCCCCNCCCCC — lower, -11.1%
- CCCCC(CC)CNCC(CC)CCCC (stereo not drawn) — higher, 2.42%
- N#Cc1ccccc1 — higher, 6.54%
- C=CCCCCCCC=C — higher, -4.71%
- CC(O)COC(C)(C)C (stereo not drawn) — higher, -0.0918%
- CC(C)C(C)C — higher, -0.442%
- CCN(C(=O)N(CC)c1ccccc1)c1ccccc1 — higher, -4.1%
- O=C(O)c1ccc(CO)o1 — lower, -7.94%
- Cc1ccc(C)o1 — lower, -6.76%
- O=CNc1ccccc1 — higher, -4.54%
- NS(=O)(=O)O — lower, -6.16%
- CC(=O)OCCC(C)C — higher, 0.679%
- Cc1cccc(Br)c1 — higher, -3.42%
- NC(=S)NNC(N)=S — higher, -0.525%
- Cc1cccc2cccnc12 — higher, -2.09%
- CC(=O)c1ccccn1 — higher, 1.27%
